Laboratory results reported in PubChem BioAssay (NCATS).
“And” between values parts separate entries of the source, which are not always exact repeats. Identical values can stand only once. Results filed as inconclusive are left out. The source made the active and inactive calls. Calls come from the whole dose curve; as a rule, active = well fitted curve in the direction sought with a large enough effect; inconclusive = small, poorly fitted or top-dose-only effect, or another doubt; inactive = no such curve, though single readings can be large; an effect the other way counts as inactive or inconclusive.

Legend:
[1] = target: Cytochrome P450 3A7 (Homo sapiens) (UniProt P24462); assay: Cytochrome P450 family 3 subfamily A member 7 (CYP3A7) small molecule antagonists: luciferase biochemical qHTS assay (AID 1963596); note: nearly all actives have a fitted effect of over 40% in size; note: potency is the fitted concentration of half-maximal effect; for activity change, negative = inhibition: % is set by controls: 0 for no effect and ±100 for the full control effect
Summary of the method: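 Luminescence read-out (relative luminescence units) after 20 min with detection reagent, which stops the reaction. Enzyme, proluciferin substrate and compound preincubated 10 min, RT; NADPH regeneration system then started 1 h reaction. Ketoconazole as positive control.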

[2] = Viability qHTS for spleen associated tyrosine kinase inhibitor (SYKi) drug resistant MV4-11 cells (AID 1963824); note: nearly all actives have a fitted effect of over 35% in size; note: potency is the fitted concentration of half-maximal effect
Summary of the method: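 CellTiter-Glo luminescence, read 10 min after reagent addition, reports viability after a 72 hr compound exposure. Cells are an MV4-11 line made resistant to SYK inhibition, seeded at 500 per well onto compound-containing plates.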

[3] = Cellular viability qHTS for adrenocortical cancer (ACC) cell line SW-13 (AID 1963989); settings: SW-13 ACC cells viability, CellTiter-Glo, 48 h; activity (max response): hits give low values;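 note: cells grown in serum-free medium with ITS supplement; % is set by controls: 0 for no effect and ±100 for the full control effect; nearly all actives have a fitted effect of over 65% in size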
Summary of the method: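 Compound titrations (up to 46 uM final, in DMSO) were applied to SW-13 cells for 48 h at 37C/5% CO2. Reading used CellTiter-Glo after 20 min at room temperature; fitted curves yielded IC50 and efficacy.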

[4] = Cellular viability qHTS for adrenocortical cancer (ACC) cell line NCI-H295R (AID 1963990); note: nearly all actives have a fitted effect of over 60% in size; note: potency is the fitted concentration of half-maximal effect
Summary of the method: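 Readout: CellTiter-Glo luminescence, 20 min RT. Exposure: 48 h, 37C/5% CO2. Cells: NCI-H295R, ITS-DMEM serum-free. Range: up to 46 uM. Analysis: 4PL fit, IC50 plus efficacy.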

[5] = Quantitative highthroughput screen to assess conditional lethalithy of NOMO1 cells grown in RPMI1640 with untreated serum (RPMI+s) (AID 1963876);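 note: 100% = DMSO wells and 0% = empty wells without cells; nearly all actives have a fitted effect of over 35% in size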
Summary of the method: (§1)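 Each medium arm—HPLM with 10% dialyzed FBS, or RPMI1640 with 5 mM glucose and 10% untreated or dialyzed FBS—was screened against an 11-point, 3-fold compound titration for 48 h at 37 °C, with CellTiter-Glo luminescence as endpoint.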

[6] = Quantitative highthroughput screen to assess conditional lethalithy of NOMO1 cells grown in RPMI1640 with dialyzed fetal bovine serum (RPMI+ds) (AID 1963877);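 note: series mostly up to about 46 µM; 100% = DMSO control wells and 0% = empty wells; nearly all actives have a fitted effect of over 30% in size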
Summary of the method: as §1

[7] = Quantitative highthroughput screen to assess conditional lethalithy of NOMO1 cells grown in Human Plasma-Like Medium with dialyzed fetal bovine serum (HPLM+ds) (AID 1963878);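 note: 100% = DMSO wells and 0% = empty wells on each plate; nearly all actives have a fitted effect of over 35% in size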
Summary of the method: as §1

[8] = Quantitative highthroughput screen to assess conditional lethalithy of P12 Ichikawa cells grown in Human Plasma-Like Medium with dialyzed fetal bovine serum (HPLM+ds) (AID 1963879); settings: Potency: viability; note: series mostly up to about 46 µM; nearly all actives have a fitted effect of over 35% in size
Summary of the method: as §1

[9] = Quantitative highthroughput screen to assess conditional lethalithy of P12 Ichikawa cells grown in RPMI1640 with dialyzed fetal bovine serum (RPMI+ds) (AID 1963880); settings: Potency: P12-Ichikawa viability
Summary of the method: as §1

[10] = Quantitative highthroughput screen to assess conditional lethalithy of P12 Ichikawa cells grown in RPMI1640 with untreated serum (RPMI+s) (AID 1963881); settings: Potency: viability
Summary of the method: as §1

[11] = Quantitative highthroughput screen to assess conditional lethalithy of SEM cells grown in Human Plasma-Like Medium with dialyzed fetal bovine serum (HPLM+ds) (AID 1963882)
Summary of the method: as §1

[12] = Quantitative highthroughput screen to assess conditional lethalithy of SEM cells grown in RPMI1640 with unreated serum (RPMI+s) (AID 1963883)
Summary of the method: as §1

[13] = Quantitative highthroughput screen to assess conditional lethalithy of SEM cells grown in RPMI1640 with dialyzed fetal bovine serum (RPMI+ds) (AID 1963884)
Summary of the method: as §1

Cytochrome P450 3A7 (Homo sapiens), sequence (P24462 whole entry, looked up): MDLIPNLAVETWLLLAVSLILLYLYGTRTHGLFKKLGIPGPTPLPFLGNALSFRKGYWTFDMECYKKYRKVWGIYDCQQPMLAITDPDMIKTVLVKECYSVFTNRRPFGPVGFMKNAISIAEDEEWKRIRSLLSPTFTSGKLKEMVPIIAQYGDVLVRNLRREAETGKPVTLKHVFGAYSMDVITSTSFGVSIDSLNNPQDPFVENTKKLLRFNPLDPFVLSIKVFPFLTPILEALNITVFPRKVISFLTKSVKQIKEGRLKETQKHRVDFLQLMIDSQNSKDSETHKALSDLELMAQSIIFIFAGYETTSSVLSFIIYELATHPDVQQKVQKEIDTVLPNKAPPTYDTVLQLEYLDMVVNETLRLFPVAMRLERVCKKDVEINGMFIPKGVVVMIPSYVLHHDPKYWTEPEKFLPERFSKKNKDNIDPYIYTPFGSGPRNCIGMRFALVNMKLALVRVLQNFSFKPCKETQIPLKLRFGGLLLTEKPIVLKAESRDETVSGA

C[C@H]1O[C@H](O[C@H]2[C@H](O)[C@@H](O)[C@@H](O[C@H]3[C@H](O)[C@@H](O)[C@H](O)O[C@@H]3CO)O[C@@H]2CO)[C@H](O)[C@@H](O)[C@@H]1N[C@H]1C=C(CO)[C@@H](O)[C@H](O)[C@H]1O
inactive: Potency [1] | Potency [2] | activity (max response) [3] -2.85% | Potency [4]

CC(=O)N(CC(O)CO)c1c(I)c(C(=O)NCC(O)CO)c(I)c(C(=O)NCC(O)CO)c1I (stereo unspecified)
inactive: Potency [1] | Potency [2] | activity (max response) [3] 11.9% | Potency [4]

CCN1CCCC1CN (stereo unspecified)
inactive: Potency [1] | Potency [2] | activity (max response) [3] -2.8% | Potency [4]

Cc1c(F)cc2c(=O)c(C(=O)O)cn3c2c1CCC3C (stereo unspecified)
inactive: Potency [1] | Potency [2] | activity (max response) [3] -2.48% | Potency [4]

Clc1ccccc1-c1nc(-c2ccncc2)no1
inactive: Potency [1] | activity (max response) [3] -7.1% | Potency [4]
active: Potency [2] 11.9 µM

CN[C@@H](C)C(=O)N[C@H](C(=O)N1CCC[C@H]1c1nc(C(=O)c2ccc(F)cc2)cs1)C1CCCCC1
inactive: activity (max response) [3] -7.41% | Potency [4]
active: Potency [1] 14.1 µM | Potency [2] 1.05 µM

Cc1ccc(Cl)c(OCC(O)CNC(C)(C)C)c1 (stereo unspecified)
inactive: Potency [1] | Potency [2] | activity (max response) [3] 1.06% | Potency [4]

CC(C)NNC(=O)c1ccncc1
inactive: Potency [1] | Potency [2] | activity (max response) [3] 1.43% | Potency [4]

NNc1nncc2ccccc12
inactive: Potency [1] | Potency [5] | Potency [6] | Potency [7] | Potency [8] | Potency [9] | Potency [10] | Potency [11] | activity (max response) [3] 12.3% and -11.3% | Potency [4]

O=c1[nH]c(=O)n([C@H]2C[C@H](O)[C@@H](CO)O2)cc1I
active: Potency [2] 5.25 µM
inactive: Potency [1] | activity (max response) [3] -5.04% and -11.6% | Potency [4]

C/C=C1\[C@H]2C=C(C)C[C@]1(N)c1ccc(=O)[nH]c1C2
inactive: Potency [1] | Potency [2] | activity (max response) [3] 12.5% | Potency [4]

O=c1c(-c2ccc(O)cc2)coc2cc(OC3O[C@H](CO)[C@H](O)[C@H](O)[C@H]3O)cc(O)c12 (stereo partly specified)
inactive: Potency [1] | Potency [5] | Potency [6] | Potency [7] | Potency [8] | Potency [10] | Potency [11]

CCN(CC)C(=O)c1cccc(C)c1
inactive: Potency [1] | Potency [2] | Potency [4]

CCN(C)C(=O)Oc1cccc([C@H](C)N(C)C)c1
inactive: Potency [1] | Potency [5] | Potency [6] | Potency [7] | Potency [8] | Potency [9] | Potency [10] | Potency [11] | Potency [12] | Potency [13] | activity (max response) [3] 11.5% | Potency [4]

CCN(CC)CCNC(=O)c1ccc(NC(C)=O)cc1
inactive: Potency [1] | Potency [2] | Potency [4]

CC(=O)NC[C@H]1CN(c2ccc(N3CCOCC3)c(F)c2)C(=O)O1
inactive: Potency [1] | Potency [5] | Potency [6] | Potency [7] | Potency [8] | Potency [9] | Potency [11] | Potency [13] | activity (max response) [3] 5.63%

CCOc1ccccc1C(N)=O
inactive: Potency [1] | activity (max response) [3] 2.11% | Potency [4]
active: Potency [2] 9.44 µM

Nc1ccc(S(=O)(=O)Nc2ncccn2)cc1
inactive: Potency [1] | Potency [5] | Potency [6] | Potency [7] | Potency [8] | Potency [9] | Potency [10] | Potency [11] | Potency [12] | Potency [13]

Cc1c(C(=O)N2CCOc3ccc(-c4ccc(N)nc4)cc3C2)ccc(S(C)(=O)=O)c1F
inactive: Potency [1]
active: Potency [2] 3.26 µM | Potency [4] 8.91 µM

CCCCCC(C)N (stereo unspecified)
inactive: Potency [1] | Potency [2] | Potency [4]

C[C@@H](N)C(=O)O
inactive: Potency [1] | Potency [2] | activity (max response) [3] 1.67% | Potency [4]

O=c1[nH]c(=O)c2[nH]c(=O)[nH]c2[nH]1
inactive: activity change, negative = inhibition [1] 3.23% [at 11.5 µM] | viability, % of control [2] 120% [at 9.25 µM]
active: Potency [4] 2.66 µM

CC(C)=CCNc1ncnc2c1ncn2[C@@H]1O[C@H](CO)[C@@H](O)[C@H]1O
inactive: Potency [1]
active: Potency [2] 0.58 µM | Potency [4] 7.31 µM

NC(=O)NC(=O)Cc1ccccc1
inactive: Potency [1] | Potency [2] | activity (max response) [3] -0.635% | Potency [4]

CC1(C)NC(=O)N(c2ccc([N+](=O)[O-])c(C(F)(F)F)c2)C1=O
inactive: Potency [1] | Potency [5] | Potency [6] | Potency [7] | Potency [8] | Potency [10] | Potency [11] | Potency [12] | Potency [13] | activity (max response) [3] -3.44% and -9.93% | Potency [4]

CCN(CC)S(=O)(=O)c1ccc(C(=O)O)cc1
inactive: Potency [1] | Potency [2] | activity (max response) [3] -2.24% | Potency [4]

CSc1cccc(Nc2ncc3cc(-c4c(Cl)cccc4Cl)c(=O)n(C)c3n2)c1
inactive: Potency [1] | Potency [5] | Potency [6] | Potency [7] | Potency [8] | Potency [9] | Potency [10] | Potency [4]
